# Columns and labels:
# Conditions in all cases: concentration: 1 μM, replicates: in singlicate; n = 1
# FGFR4 = tested on: FGFR4
# FGR = tested on: FGR
# FLT1 = tested on: FLT1
# FLT3-autoinhibited = tested on: FLT3-autoinhibited
# FLT3 = tested on: FLT3
# FLT4 = tested on: FLT4
# FRK = tested on: FRK
# FYN = tested on: FYN
# GAK = tested on: GAK
# GCN2(Kin.Dom.2,S808G) = tested on: T1, GCN2(Kin.Dom.2,S808G)
# T1 construct: gene EIF2AK4
# GRK1 = tested on: GRK1
# GRK2 = tested on: T2, GRK2
# T2 construct: gene ADRBK1
# GRK3 = tested on: T3, GRK3
# T3 construct: gene ADRBK2
# GRK4 = tested on: GRK4
# GRK7 = tested on: GRK7
# GSK3A = tested on: GSK3A
# GSK3B = tested on: GSK3B
# HASPIN = tested on: T4, HASPIN
# T4 construct: gene GSG2
# HCK = tested on: HCK
# HIPK1 = tested on: HIPK1
# 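Note: KINOMEscan kinase panel screen.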
Compound,%Inh (FGFR4),%Inh (FGR),%Inh (FLT1),%Inh (FLT3-autoinhibited),%Inh (FLT3),%Inh (FLT4),%Inh (FRK),%Inh (FYN),%Inh (GAK),"%Inh (GCN2(Kin.Dom.2,S808G))",%Inh (GRK1),%Inh (GRK2),%Inh (GRK3),%Inh (GRK4),%Inh (GRK7),%Inh (GSK3A),%Inh (GSK3B),%Inh (HASPIN),%Inh (HCK),%Inh (HIPK1)
Cl.Cn1ccc(-c2cccc(Nc3ccnc4cc(-c5nccs5)ccc34)c2)n1 [GW525701],0%,53%,0%,0%,0%,7%,0%,3%,19%,0%,1%,0%,64%,0%,0%,0%,12%,8%,0%,0%
C[C@H]1CC[C@@H](C(=O)Nc2ccccc2)CN1c1cc(-c2ccc3c(N)n[nH]c3c2)nc(N)n1 [GSK2283293],0%,27%,13%,0%,0%,4%,5%,0%,0%,0%,0%,0%,31%,25%,0%,0%,0%,0%,3%,22%
Cl.Fc1ccccc1COc1ccc(Nc2ncnc3ccc(-c4nnc(C(F)(F)F)o4)cc23)cc1Cl [GW424170],0%,6%,18%,0%,0%,3%,0%,0%,0%,0%,0%,0%,0%,0%,0%,17%,0%,0%,0%,1%
O=c1cc(N2CCOCC2)nc2n(Cc3cccc(Cl)c3)ccn12 [GSK2296823],5%,15%,19%,14%,0%,1%,7%,0%,2%,0%,15%,0%,12%,47%,0%,28%,7%,0%,0%,12%
NC(=O)c1sc(-n2cnc3ccccc32)cc1OCc1ccccc1F [GSK1024306],19%,0%,40%,2%,0%,27%,11%,24%,24%,0%,0%,0%,21%,7%,0%,7%,0%,49%,0%,0%
Clc1cccc(-c2nc(Nc3ccncc3)c3ccccc3n2)c1 [GW873004],0%,55%,34%,0%,17%,52%,29%,0%,3%,0%,10%,0%,0%,0%,0%,0%,0%,50%,26%,43%
CC(C)(C)c1ccc(-n2cnc3c(N)ncnc32)cc1 [SKF-97263],10%,30%,7%,17%,6%,15%,0%,2%,9%,11%,3%,0%,0%,24%,0%,31%,4%,64%,13%,19%
Cl.Cl.c1ccc(-c2cc3ccncc3cc2OC2CCNCC2)cc1 [GSK1122999],30%,23%,28%,0%,4%,22%,0%,44%,12%,11%,0%,0%,0%,9%,10%,21%,18%,89%,0%,5%
Cc1ccc(O)cc1Nc1cc(C(F)(F)F)nc2ccc(-c3ccncc3)cc12 [GW630823],5%,22%,14%,0%,27%,13%,14%,7%,4%,0%,0%,0%,0%,0%,0%,5%,0%,0%,18%,8%

# From paper PMC5540273 (PLoS ONE, 2017)
